In PubChem BioAssay AID1541 (National Center for Advancing Translational Sciences (NCATS), 2009):
Results filed as inconclusive are left out. Calls of active or inactive are those of the source. Calls follow the shape of the dose curve; as a rule, active = well fitted activation curve with a large enough effect; inconclusive = small, poorly fitted or top-dose-only effect, or effect the other way; inactive = no such curve, though single readings can be large or run the other way.

target: Pyruvate kinase PKLR (Homo sapiens) (UniProt P30613); assay: Secondary assay for Activators of Human Liver Pyruvate Kinase; conditions: purified hPK-L, LDH-coupled NADH fluorescence kinetic; series mostly up to 57.5 µM; activation: at the top concentration
Excerpt: Confirmatory assay NIH Chemical Genomics Center [NCGC] Matthew G. Vander Heiden, M.D., Ph.D. [Harvard Medical School, 77 Avenue Louis Pasteur, Boston, MA 02115] NCGC Assay Overview: Human pyruvate kinase liver (hPK-L)enzyme was supplied as a highly purified (>95% pure) preparation from Harvard Medical School and a secondary assay was used to evaluate compounds. This assay couples the formation of pyruvate from hPK-R using lactate dehydrogenase (LDH) and NADH. The depletion of NADH is followed in a fluorescent-based kinetic assay that follows the formation of pyruvate to lactate, as catalyzed LDH. Pyruvate kinase substrates, PEP and ADP, were present in the assay at 0.1 mM and 4 mM respectively. In this kinetic assay initial rates were determined by following the fluorescence of NADH depletion.
NCGC Assay Protocol Summary: Three uL of substrate mix (final concentration, 50 mM Tris-Cl pH 8.0, 200 mM KCl, 15 mM MgCl2, 0.1 mM PEP, 4.0 mM ADP, and 0.2 mM NADH) was dispensed into black-solid 1536 well plates. 23 nL of compounds were delivered by a pin tool and 1 uL of enzyme mix (final concentrations, 10 nM hPK-L and 1 uM of LDH) was added. Plates were immediately placed in ViewLux (Perkin Elmer) and NADH fluorescence was determined at 30 second exposure intervals for between 3 and 6 minutes. Data were normalized to the uninhibited and EC100 activation using known activators such as fructose-bis-phosphate.

Sequence of Pyruvate kinase PKLR (Homo sapiens) (P30613 whole entry, looked up): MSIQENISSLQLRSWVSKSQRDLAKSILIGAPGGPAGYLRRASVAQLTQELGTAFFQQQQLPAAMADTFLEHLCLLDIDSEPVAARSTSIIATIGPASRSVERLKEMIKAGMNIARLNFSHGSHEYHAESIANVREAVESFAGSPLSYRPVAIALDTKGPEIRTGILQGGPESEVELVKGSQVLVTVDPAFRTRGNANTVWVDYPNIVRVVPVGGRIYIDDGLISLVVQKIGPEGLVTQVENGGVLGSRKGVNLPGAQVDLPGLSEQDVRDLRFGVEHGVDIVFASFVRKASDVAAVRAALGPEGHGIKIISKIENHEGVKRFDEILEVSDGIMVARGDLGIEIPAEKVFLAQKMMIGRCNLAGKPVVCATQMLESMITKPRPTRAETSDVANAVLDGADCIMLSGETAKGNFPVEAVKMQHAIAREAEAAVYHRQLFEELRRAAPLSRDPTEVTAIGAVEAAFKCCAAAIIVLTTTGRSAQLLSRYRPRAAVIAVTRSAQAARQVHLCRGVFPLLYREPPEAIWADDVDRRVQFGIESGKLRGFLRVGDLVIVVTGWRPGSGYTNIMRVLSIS

Row | SMILES | activation | Potency
1 | O=S(=O)(NC1CCC(NS(=O)(=O)c2c(F)cccc2F)CC1)c1ccc2c(c1)OCCO2 (stereo not drawn) | -4.61% (inactive) | –
2 | O=S(=O)(NCC1CN(S(=O)(=O)c2ccc3c(c2)OCCO3)C1)c1c(F)cccc1F | -10.5% (inactive) | –
3 | O=S(=O)(c1ccc2c(c1)OCCO2)N1CCN(S(=O)(=O)c2cccc[n+]2[O-])CC1 | -9.32% (inactive) | –
4 | O=S(=O)(NC1CCN(S(=O)(=O)c2c(F)cccc2F)C1)c1ccc2c(c1)OCCO2 (stereo not drawn) | 6.08% (inactive) | –
5 | O=S(=O)(c1c(F)cccc1F)C1CCN(S(=O)(=O)c2ccc3c(c2)OCCO3)CC1 | -4.49% (inactive) | –
6 | Cn1c2ccsc2c2cnn(Cc3ccc(F)cc3)c(=O)c21 | – | 17800 nM (active)
7 | COc1ccc(Cn2ncc3c4sc(C)cc4n(C)c3c2=O)cc1F | -10.5% (inactive) | –
8 | O=S(=O)(c1ccc2c(c1)OCCO2)N1CCN(S(=O)(=O)c2ccccn2)CC1 | 10.7% (inactive) | –
9 | Cc1cc2c(s1)c1c(C)nn(Cc3ccccc3F)c(=O)c1n2C | 27.8% (inactive) | –
10 | Cn1c2cc(B(O)O)sc2c2cnn(Cc3ccccc3F)c(=O)c21 | -4.09% (inactive) | –
11 | Cn1c2cc(Br)sc2c2cnn(Cc3c(F)cccc3Cl)c(=O)c21 | – | 7940 nM (active)
12 | Cc1cc2c(s1)c1cnn(Cc3c(F)cccc3Cl)c(=O)c1n2C | 12.8% (inactive) | –
13 | O=C(c1c(F)cccc1F)N1CCN(S(=O)(=O)c2ccc3c(c2)OCCO3)CC1 | -3.15% (inactive) | –
14 | Cc1cc2c(s1)c1cnn(Cc3ccccc3F)c(=O)c1n2C | – | 3520 nM (active)
15 | Cc1nc2ccc(S(=O)(=O)N3CCN(S(=O)(=O)c4c(F)cccc4F)CC3)cc2s1 | 9.53% (inactive) | –
16 | Cn1c2cc(CO)sc2c2cnn(Cc3ccccc3F)c(=O)c21 | – | 2240 nM (active)
17 | Cc1cc2c(s1)c1cnn(Cc3ccc(F)cc3F)c(=O)c1n2C | 5.17% (inactive) | –

Row | SMILES | activation | Potency
18 | Cc1cc2c(s1)c1cnn(Cc3ccccc3)c(=O)c1n2C | 1.72% (inactive) | –
19 | Cc1cc2c(s1)c1cnn(Cc3cccc(Cl)c3)c(=O)c1n2C | 13.2% (inactive) | –
20 | Cn1c2cc(B(O)O)sc2c2cnn(Cc3c(F)cccc3Cl)c(=O)c21 | 4.69% (inactive) | –
21 | COc1cc2c(s1)c1cnn(Cc3ccccc3F)c(=O)c1n2C | – | 2510 nM (active)
22 | O=S(=O)(NCCCCNS(=O)(=O)c1c(F)cccc1F)c1ccc2c(c1)OCCO2 | 9.7% (inactive) | –
23 | Cn1ccc2cc(S(=O)(=O)N3CCN(S(=O)(=O)c4c(F)cccc4F)CC3)ccc21 | 5.33% (inactive) | –
24 | Cn1c2cc(Br)sc2c2cnn(Cc3c(F)cccc3F)c(=O)c21 | 31.7% (inactive) | –
25 | Cn1c2cc(Br)sc2c2cnn(Cc3ccc(F)cc3F)c(=O)c21 | – | 2510 nM (active)
26 | O=S(=O)(c1ccc2ccccc2c1)N1CCN(S(=O)(=O)c2c(F)cccc2F)CC1 | 4.89% (inactive) | –
27 | CC(=O)c1cc2c(s1)c1cnn(Cc3ccccc3F)c(=O)c1n2C | – | 794 nM (active)
28 | COc1cccc(Cn2ncc3c4sc(Br)cc4n(C)c3c2=O)c1 | -23.6% (inactive) | –
29 | COc1ccc(S(=O)(=O)N2CCN(S(=O)(=O)c3ccc4c(c3)OCCO4)CC2)cc1 | 11.4% (inactive) | –
30 | COc1cccc(Cn2ncc3c4sc(B(O)O)cc4n(C)c3c2=O)c1 | 35.1% (inactive) | –
31 | C[C@H]1CN(S(=O)(=O)c2ccc3c(c2)OCCO3)CCN1S(=O)(=O)c1c(F)cccc1F | -21.2% (inactive) | –
32 | O=C1CN(S(=O)(=O)c2ccc3c(c2)OCCO3)CCN1S(=O)(=O)c1c(F)cccc1F | 1.7% (inactive) | –
33 | O=S(=O)(c1ccc2c(c1)OCCCO2)N1CCN(S(=O)(=O)c2c(F)cccc2F)CC1 | 2.62% (inactive) | –
